The results in this text go back to PubChem BioAssay.

A number with no mark means an inactive call. For some of these results: Measured potencies and affinities stand elsewhere. The source made the active and inactive calls. Unless noted, how the calls were made is not given here.

The nature of test [1]: antimalarial activity against Dd2 strain (AID 2302;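 active means growth inhibition above 50% at the single 2 µM test dose, taken to imply half-maximal potency below 2 µM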;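 further: 0% = DMSO untreated growth and 100% = chloroquine plus artemisinin killed control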). The settings on record: P. falciparum Dd2 in RBCs, LDH growth readout, 72 h; at 2 µM; hits give high values.
A short description of test [2]: human hepatoma cell viability loss – ATP luminescence, cytotoxicity control for P. falciparum antimalarial project, primary screen (AID 2303;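 active means inhibition above 50%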;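 further: 0% = DMSO wells and 100% = digitonin-killed cells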). Particulars: HepG2 viability, 24-48 h, at 10 µM, hits give high values.
In test [3] the target is L-lactate dehydrogenase (Plasmodium falciparum (isolate CDC / Honduras)) (UniProt Q27743). Nature of the test: PfLDH activity inhibition – cell lysate, 3D7 strain, counter-screen for P. falciparum growth inhibition project (AID 2304).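 Further: 0% = vehicle and 100% = reference inhibitor.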 The settings on record: P. falciparum 3D7 crude extract, LDH APAD/NBT absorbance; at 2 µM; hits give high values. (A counterscreen serves to expose hits that act by an unwanted route or on another target.)

Test [4] can be described thus: inhibition of 3D7 malaria parasite growth – strain 3D7 (AID 2306).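 Further: 0% = DMSO wells and 100% = chloroquine plus artemisinin control wells.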 The settings on record: P. falciparum 3D7 erythrocytic growth, LDH absorbance, 72 h; at 2 µM; hits give high values.
Test [5] deals with Calcium-dependent protein kinase 1 (Plasmodium falciparum (isolate 3D7)) (UniProt P62344). Description: PfCDPK1 kinase inhibitors, biochemical, TCAMS library (AID 1159585; cut-off not given, nearly all actives have IC50 up to about 0.98 µM;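 further: inhibitors leave more ATP so luminescence rises with inhibition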). Particulars: recombinant PfCDPK1, Kinase-Glo ATP depletion luminescence. In general terms: In Kinase-Glo more light means more ATP remaining.
Test [6] concerns the target Plasmodium falciparum protein kinase 6 (PK6, PF3D7_1337100) (UniProt Q8IDW1). Description: PfPK6 kinase inhibitors, biochemical, TCAMS library (AID 1159586). The settings on record: recombinant PfPK6, Kinase-Glo ATP depletion luminescence.
Test [7] addresses Protein kinase 7 (PK7), Plasmodium falciparum 3D7 (PF3D7_0213400) (UniProt Q7YTF7). Description: inhibition of Plasmodium PK7 catalytic activity – biochemical, TCAMS antimalarial set, Kinase-Glo luminescence (AID 1159587). The settings on record: recombinant PfPK7, Kinase-Glo ATP depletion luminescence.
For test [8], the target named is Calcium-dependent protein kinase 4 (Plasmodium falciparum (isolate 3D7)) (UniProt Q8IBS5). Nature of the test: PfCDPK4 kinase inhibitors, biochemical, TCAMS library (AID 1159588; cut-off not given, nearly all actives have IC50 up to about 0.91 µM). Particulars: recombinant PfCDPK4, Kinase-Glo ATP depletion luminescence.
Chain of Calcium-dependent protein kinase 4 (Plasmodium falciparum (isolate 3D7)) (Q8IBS5 whole entry, looked up): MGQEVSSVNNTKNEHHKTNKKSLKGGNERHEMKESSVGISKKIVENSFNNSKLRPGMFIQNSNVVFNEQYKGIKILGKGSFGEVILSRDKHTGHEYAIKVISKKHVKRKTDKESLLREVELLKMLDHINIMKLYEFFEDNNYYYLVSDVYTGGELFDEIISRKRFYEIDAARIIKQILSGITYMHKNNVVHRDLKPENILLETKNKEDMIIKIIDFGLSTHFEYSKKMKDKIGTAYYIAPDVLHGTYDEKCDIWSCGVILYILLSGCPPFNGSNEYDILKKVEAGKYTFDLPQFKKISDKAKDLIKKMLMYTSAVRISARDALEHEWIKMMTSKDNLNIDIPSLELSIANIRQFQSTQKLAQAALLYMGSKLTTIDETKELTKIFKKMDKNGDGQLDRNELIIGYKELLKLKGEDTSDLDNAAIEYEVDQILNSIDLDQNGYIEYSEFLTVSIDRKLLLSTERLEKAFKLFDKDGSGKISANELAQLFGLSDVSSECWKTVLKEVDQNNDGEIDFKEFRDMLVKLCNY

Chain of Protein kinase 7 (PK7), Plasmodium falciparum 3D7 (PF3D7_0213400) (Q7YTF7 1-343): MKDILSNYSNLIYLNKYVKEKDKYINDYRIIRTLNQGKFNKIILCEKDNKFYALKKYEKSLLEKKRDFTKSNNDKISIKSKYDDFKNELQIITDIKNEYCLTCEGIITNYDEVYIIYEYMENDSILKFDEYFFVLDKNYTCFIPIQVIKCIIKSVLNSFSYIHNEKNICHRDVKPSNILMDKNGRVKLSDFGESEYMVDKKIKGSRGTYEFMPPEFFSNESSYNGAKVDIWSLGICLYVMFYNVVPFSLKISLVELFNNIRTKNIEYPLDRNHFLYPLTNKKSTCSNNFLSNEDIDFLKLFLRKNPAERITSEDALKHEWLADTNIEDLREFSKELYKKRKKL
Chain of L-lactate dehydrogenase (Plasmodium falciparum (isolate CDC / Honduras)) (Q27743 whole entry, looked up): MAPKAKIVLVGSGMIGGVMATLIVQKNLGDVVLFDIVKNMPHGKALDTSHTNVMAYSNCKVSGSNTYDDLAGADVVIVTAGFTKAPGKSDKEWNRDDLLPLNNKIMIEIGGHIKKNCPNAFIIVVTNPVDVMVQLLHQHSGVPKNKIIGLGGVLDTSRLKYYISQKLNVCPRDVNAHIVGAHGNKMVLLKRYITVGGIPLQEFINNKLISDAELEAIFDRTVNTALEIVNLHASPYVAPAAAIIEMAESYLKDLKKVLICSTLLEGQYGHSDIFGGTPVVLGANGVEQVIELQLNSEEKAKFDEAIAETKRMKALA
Chain of Calcium-dependent protein kinase 1 (Plasmodium falciparum (isolate 3D7)) (P62344 whole entry, looked up): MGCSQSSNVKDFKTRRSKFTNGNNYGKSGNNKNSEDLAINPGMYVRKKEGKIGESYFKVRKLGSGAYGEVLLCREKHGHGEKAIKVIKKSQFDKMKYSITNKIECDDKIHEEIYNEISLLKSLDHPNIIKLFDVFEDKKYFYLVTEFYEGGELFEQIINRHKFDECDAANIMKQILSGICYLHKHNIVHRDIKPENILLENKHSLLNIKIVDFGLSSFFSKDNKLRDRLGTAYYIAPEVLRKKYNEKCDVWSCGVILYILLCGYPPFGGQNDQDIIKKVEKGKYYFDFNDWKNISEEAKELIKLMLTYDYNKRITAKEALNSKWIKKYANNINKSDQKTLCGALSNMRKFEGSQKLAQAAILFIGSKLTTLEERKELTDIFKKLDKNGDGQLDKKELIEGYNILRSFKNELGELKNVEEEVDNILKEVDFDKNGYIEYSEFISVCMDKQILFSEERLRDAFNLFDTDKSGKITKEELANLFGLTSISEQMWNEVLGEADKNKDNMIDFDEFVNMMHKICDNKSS
Chain of Plasmodium falciparum protein kinase 6 (PK6, PF3D7_1337100) (Q8IDW1 1-305): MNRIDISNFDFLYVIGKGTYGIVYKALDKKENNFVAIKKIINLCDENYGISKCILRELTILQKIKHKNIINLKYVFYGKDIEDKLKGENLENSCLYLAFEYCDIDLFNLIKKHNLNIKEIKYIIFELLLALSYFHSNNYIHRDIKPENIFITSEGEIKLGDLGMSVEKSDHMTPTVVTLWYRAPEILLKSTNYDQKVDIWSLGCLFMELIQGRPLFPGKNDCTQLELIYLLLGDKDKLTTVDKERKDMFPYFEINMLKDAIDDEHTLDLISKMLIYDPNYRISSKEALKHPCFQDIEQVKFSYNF

The term inhibition denotes the change of the read-out against control, counted positive when it falls. On to `Cc1cc(NCCc2ccc(O)cc2)nc(NCC(c2ccccc2)c2ccccc2)n1`, for which the growth inhibition in test [1] was 77% (active); in test [4], 102% (active). Besides, the figures for the inhibition in test [2] and in test [3] were 22% and 1%, respectively. Further, the outcome in test [5], in test [6], in test [7] and in test [8] was inactive.

In the case of `CCOc1ccc2c(NN=Cc3ccccc3F)cc(C)nc2c1`, the growth inhibition in test [1] is 77% (active); in test [4], 101% (active). The inhibition in test [2] is -1%; in test [3], -5%. Besides, the result in test [5], in test [6], in test [7] and in test [8] was inactive.

Consider `O=C(NCCCCN1CCC(c2c[nH]c3ccc(-c4ccccc4)cc23)CC1)c1ccc(-c2ccccc2)cc1`, for which the growth inhibition in test [1] is 40%; in test [4] it was 97% (active). Also, the inhibition in test [2] was 48%; in test [3], 3%. For the same compound, the result in test [5], in test [6], in test [7] and in test [8] was inactive.

For the compound `COc1cc(-n2cnc3cc(-c4ccc([N+](=O)[O-])cc4)sc3c2=O)ccc1OCCN1CCCC1`, the growth inhibition in test [1] was 79% (active); in test [4], 97% (active). The inhibition is 44% in test [2] and -4% in test [3]. The result in test [5], in test [6], in test [7] and in test [8] was inactive.

As for `O=C(/C=C/c1ccc(C(F)(F)F)cc1)NCCCCCN1CCN(C(=O)Nc2ccc(F)c(Cl)c2)CC1`, the results for the growth inhibition in test [1] and in test [4] were -6% and 89% (active), respectively. The inhibition in test [2] is 35%; in test [3] it was -2%. In addition, the outcome in test [5], in test [6], in test [7] and in test [8] was inactive.

As for `O=C(Cn1c(CCc2cccc(F)c2F)cc(=O)c2ccccc21)N(Cc1ccc(-c2ccc(C(F)(F)F)cc2)cc1)C1CCN(CCO)CC1`, the growth inhibition in test [1] is 84% (active); in test [4], 91% (active). In addition, the inhibition was 82% (active) in test [2] and 0% in test [3]. Moreover, the result in test [5], in test [6], in test [7] and in test [8] was inactive.

Turning to `COc1ccc2nc(C)cc(NN=Cc3ccccc3)c2c1`, the results for the growth inhibition in test [1] and in test [4] were 6% and 80% (active), respectively. Moreover, the inhibition in test [2] is 4%; in test [3] it was 0%. In addition, the outcome in test [5], in test [6], in test [7] and in test [8] was inactive.

On to `CN(C)CCOc1ccc2c(c1)OC(C)(C)C=C2c1cccc2ccccc12`, for which the figures for the growth inhibition in test [1] and in test [4] were 48% and 95% (active), respectively. The values for the inhibition in test [2] and in test [3] were 66% (active) and -2%, respectively. Further, the outcome in test [5], in test [6], in test [7] and in test [8] was inactive.

In the case of `CC(C)CCN(Cc1cncn1Cc1cccc(C(F)(F)F)c1)C(=O)c1cncc(-c2ccccc2)c1`, the results for the growth inhibition in test [1] and in test [4] were 4% and 100% (active), respectively. The values for the inhibition in test [2] and in test [3] were 15% and -3%, respectively. Besides, the result in test [5], in test [6], in test [7] and in test [8] was inactive.

Turning to `C/C(=C\C(=O)NC1CC1)c1ccccc1OCc1ccccc1`, the growth inhibition in test [1] was 1%; in test [4], 90% (active). Moreover, the inhibition is 3% in test [2] and -1% in test [3]. Besides, the result in test [5], in test [6], in test [7] and in test [8] was inactive.

Turning to `Cc1cc(N2CC=CCC2)nc(/N=C(\N)Nc2ccc(Cl)cc2)n1`, the growth inhibition is 78% (active) in test [1] and 100% (active) in test [4]. Moreover, the inhibition was -2% in test [2] and -8% in test [3]. The outcome in test [5], in test [6], in test [7] and in test [8] was inactive.

Consider `O=C(/C=C/c1ccc(C(F)(F)F)cc1)N1CCC(CCN2CCC(c3c[nH]c4ccccc34)CC2)CC1`, for which the growth inhibition is 77% (active) in test [1] and 100% (active) in test [4]. Also, the inhibition is 70% (active) in test [2] and -11% in test [3]. For the same compound, the result in test [5], in test [6], in test [7] and in test [8] was inactive.

With `CC1CCCC(NC(=O)CCOc2ccccc2)C1` (stereo not given), the figures for the growth inhibition in test [1] and in test [4] were 32% and 96% (active), respectively. Further, the values for the inhibition in test [2] and in test [3] were -14% and -2%, respectively. Further, the outcome in test [5], in test [6], in test [7] and in test [8] was inactive.

On to `CCOc1ccc(-c2cc3nc(C4CCNCC4)c(C(=O)Nc4ccc(C)cc4Cl)cn3n2)cc1`, for which the growth inhibition in test [1] was 22%; in test [4], 95% (active). Also, the inhibition in test [2] was 63% (active); in test [3], 2%. The outcome in test [5], in test [6], in test [7] and in test [8] was inactive.

Regarding `O=C(NCc1ccccc1)Nc1cccc(-c2cccc(-c3nc4ccc(C(F)(F)F)cc4[nH]3)c2)c1`, the growth inhibition in test [1] was 30%; in test [4], 95% (active). Also, the figures for the inhibition in test [2] and in test [3] were 56% (active) and 0%, respectively. Besides, the result in test [5], in test [6], in test [7] and in test [8] was inactive.

`COc1cc(NC(=O)/C=C/c2ccccc2OC(F)(F)F)cc(OCCN2CCCCC2)c1`: the growth inhibition in test [1] was 6%; in test [4] it was 96% (active). In addition, the inhibition is 25% in test [2] and 0% in test [3]. For the same compound, the result in test [5], in test [6], in test [7] and in test [8] was inactive.

In the case of `CCN(CC)C(=NC(N)=NCCCCCCN=C(N)N=C(Nc1ccc(Cl)cc1)N(CC)CC)Nc1ccc(Cl)cc1`, the growth inhibition is 96% (active) in test [1] and 97% (active) in test [4]. Besides, the results for the inhibition in test [2] and in test [3] were 1% and 8%, respectively. Besides, the outcome in test [5], in test [6], in test [7] and in test [8] was inactive.

For the compound `COc1ccc(CN(C)CC(O)COc2ccc(NC(=O)c3cccc4c(=O)c5cccc(OC)c5[nH]c34)cc2)cc1OC` (stereo not given), the results for the growth inhibition in test [1] and in test [4] were 65% (active) and 93% (active), respectively. The inhibition in test [2] is 72% (active); in test [3], -3%. Besides, the outcome in test [5], in test [6], in test [7] and in test [8] was inactive.

`COc1cc(NC(=O)CCCN2CCN(c3cccc(Cl)c3Cl)CC2)ccc1N1CCN(C(C)C)CC1`: the growth inhibition was 59% (active) in test [1] and 99% (active) in test [4]. Besides, the inhibition in test [2] is 31%; in test [3] it was 4%. For the same compound, the outcome in test [5], in test [6], in test [7] and in test [8] was inactive.

Take `CC(C)(C)c1cc(C(=O)N2CCN(c3cnccn3)CC2)n(Cc2ccccc2)n1`: the growth inhibition in test [1] was 33%; in test [4] it was 92% (active). For the same compound, the inhibition is -1% in test [2] and -4% in test [3]. Also, the outcome in test [5], in test [6], in test [7] and in test [8] was inactive.
